Measurements: publication PMC4336329 (PLoS ONE, 2015)
Out of some 310,000 compounds screened, about 2,200 (0.71%) showed an effect of 50% or more. The effect is printed as a negative number. The list comes from a sample in which strong results are over-represented; it also holds similar structures and randomly drawn compounds.

Biological target: human ether-à-go-go-related gene (hERG) potassium channel (human, UniProt Q12809)
Assay: primary screen, population patch clamp on CHO cells stably expressing hERG; higher = less effect of the substance

human ether-à-go-go-related gene (hERG) potassium channel, sequence (Q12809 whole entry, looked up): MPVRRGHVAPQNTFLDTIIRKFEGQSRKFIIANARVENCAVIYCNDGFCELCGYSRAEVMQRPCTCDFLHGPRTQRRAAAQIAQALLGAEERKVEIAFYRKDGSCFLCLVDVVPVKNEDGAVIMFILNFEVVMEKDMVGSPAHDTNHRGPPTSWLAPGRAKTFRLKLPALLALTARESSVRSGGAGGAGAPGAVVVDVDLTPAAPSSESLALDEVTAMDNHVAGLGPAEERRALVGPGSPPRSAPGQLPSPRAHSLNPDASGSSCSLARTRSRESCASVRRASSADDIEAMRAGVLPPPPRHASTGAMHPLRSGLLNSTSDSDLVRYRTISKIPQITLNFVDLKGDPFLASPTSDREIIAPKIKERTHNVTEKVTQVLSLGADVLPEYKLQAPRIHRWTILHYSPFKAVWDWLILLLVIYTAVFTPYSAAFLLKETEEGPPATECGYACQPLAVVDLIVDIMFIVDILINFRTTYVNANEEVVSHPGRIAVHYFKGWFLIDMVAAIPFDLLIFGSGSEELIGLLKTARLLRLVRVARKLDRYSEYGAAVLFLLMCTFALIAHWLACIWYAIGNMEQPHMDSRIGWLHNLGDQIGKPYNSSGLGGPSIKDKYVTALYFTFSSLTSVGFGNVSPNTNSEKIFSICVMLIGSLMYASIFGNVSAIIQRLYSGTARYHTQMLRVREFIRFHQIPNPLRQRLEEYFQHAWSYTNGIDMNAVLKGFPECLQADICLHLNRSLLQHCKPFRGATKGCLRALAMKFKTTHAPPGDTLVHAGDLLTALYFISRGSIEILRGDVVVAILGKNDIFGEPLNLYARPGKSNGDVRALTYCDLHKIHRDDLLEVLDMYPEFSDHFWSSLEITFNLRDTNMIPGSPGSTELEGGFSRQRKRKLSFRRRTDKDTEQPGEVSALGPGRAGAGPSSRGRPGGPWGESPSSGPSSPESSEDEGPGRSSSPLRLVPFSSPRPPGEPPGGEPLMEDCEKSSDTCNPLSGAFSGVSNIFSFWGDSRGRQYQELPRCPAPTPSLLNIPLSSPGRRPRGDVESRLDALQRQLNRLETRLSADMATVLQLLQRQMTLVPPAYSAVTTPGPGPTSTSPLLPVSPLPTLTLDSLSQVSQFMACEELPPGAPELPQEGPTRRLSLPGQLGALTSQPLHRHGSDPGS

Structure (SMILES)	hERG current change (%, negative = inhibition) at 1uM
CCC(C)n1c(=N)c(C#N)cc2c(=O)n3cc(C)ccc3nc21 (stereo not shown)	-22%
Cc1ccccc1OCCC(=O)OCC(=O)c1c(N)n(CC(C)C)c(=O)n(C)c1=O	-63.8%
Cc1cccc(-n2c(/C=C/c3ccc([N+](=O)[O-])o3)nc3ccccc3c2=O)c1	2.06%
Cc1[nH]n(-c2ccc([N+](=O)[O-])cc2)c(=O)c1C=NCCc1ccc(S(N)(=O)=O)cc1	13.6%
O=S(=O)(CC(CN1CCCCC1)N1CCCCC1)c1ccccc1 (stereo not shown)	6.73%
CC(C(=O)N1CCCC1)N(c1ccccc1)S(C)(=O)=O (stereo not shown)	20.3%
COc1ccc(/C=N/Nc2nc(N3CCCC3)nc(N3CCCC3)n2)cc1O	7.51%
CCOC(=O)c1[nH]c2ccc(F)cc2c1NC(=O)CN1CCN(C/C=C/c2ccccc2)CC1	-77.3%
Oc1ccc(-[n+]2c(-c3ccccc3)cc(-c3ccccc3)cc2-c2ccccc2)cc1.[O-][Cl+3]([O-])([O-])[O-]	5.58%
Cl.c1ccc(N2CCN(c3nc(NCc4ccco4)c4ccccc4n3)CC2)cc1	-9.89%
Br.CC(C)Cc1ccc(C2=CSC3=NCCN23)cc1	-60.9%
COC(=O)c1[nH]c2ccccc2c1NC(=O)CN1CCN(Cc2ccc3c(c2)OCO3)CC1	-70.3%
CCOC(=O)C1CCN(C(C)C(=O)c2c[nH]c3ccccc23)CC1 (stereo not shown)	-1.89%
O=C(/C=C/c1cccc(F)c1)NC1CCN(Cc2ccccc2)CC1	-51.4%
COc1ccc(N2CCN(CCCNC(=O)C(=O)c3c(C)n(C)c4ccccc34)CC2)cc1	-9.85%
CC(C)=CCCC(C)CN1CCC(n2nccc2NC(=O)c2cccnc2)CC1 (stereo not shown)	-5.79%
COc1ccc(CN2CCN(c3ccccn3)CC2)c(OC)c1	-52%
CCCc1cc(NCCCN2CCOCC2)n2c(nc3ccccc32)c1C#N	-37%
Cc1nc(SCC(=O)N2CCN(C(=O)c3ccco3)CC2)c2c(C)c(C)sc2n1	-43.9%
O=c1c2cc(NC(=S)NCCN3CCCCCC3)ccc2nc2n1CCCCC2	7.57%
Cc1ccc(S(=O)(=O)N2CCCC2C(=O)Nn2cnnc2)cc1 (stereo not shown)	11.7%
CC(C)(C)NC(=O)CSc1nccn1Cc1ccccc1	5.85%
CC(=O)O.NCC(c1ccco1)c1c[nH]c2ccccc12 (stereo not shown)	12.2%

Structure (SMILES)	hERG current change (%, negative = inhibition) at 1uM
CC(=O)CCc1ccc(OCCCCN2CCC(Cc3ccccc3)CC2)cc1.O=C(O)C(=O)O	-68.3%
CCN1CCN(c2c(Cl)cccc2NC(=O)c2ccc([N+](=O)[O-])o2)CC1	-77%
OCC1(CCOc2ccccc2)CCN(Cc2ccncc2)CC1	-0.954%
Oc1c(Cl)cc(Cl)cc1C=Nc1ccc(N2CCOCC2)cc1	9.19%
CC(C)c1ccc2c(c1)c(SC(C)(C)C)c(CC(C)(C)C(=O)O)n2Cc1ccc(Cl)cc1	5.14%
O=c1[nH]c(CN2CCN(S(=O)(=O)/C=C/c3ccccc3)CC2)nc2cc(Cl)ccc12	-21.4%
CCCN(CCC)CCCNC(=O)c1ccc(CS(=O)(=O)c2c(Cl)cccc2Cl)o1	-59.1%
COC(=O)C1C(O)CCC2CN3CCc4c([nH]c5ccccc45)C3CC21 (stereo not shown)	1.1%
COc1ccc(Cn2cc3c(-c4ccc(F)cc4)nnc-3c3cc(OC)c(OC)cc32)cc1	-75.6%
C=C(C)CNC(=O)c1ccc(OC2CCN(S(=O)(=O)N(C)C)CC2)cc1	13.2%
COc1ccc(C(=O)C2CCN(C(=O)c3ccc(F)cc3)CC2)cc1	2.02%
O=C(NCCS(=O)(=O)N1CCC2(CC1)OCCO2)c1ccc(F)cc1	13.2%
COCCCn1c(=N)c(C(=O)NCc2ccc3c(c2)OCO3)cc2c(=O)n3ccccc3nc21	-87.4%
CCN1CCCC1CNC(=O)c1cc2ccc(OC)cc2[nH]1 (stereo not shown)	5.34%
Cc1ccc(N/C(N)=N/c2nc(C)cc(C)n2)cc1	-24.7%
COc1ccc(C(=O)NC(=S)N2CCCCC2)cc1[N+](=O)[O-]	5.8%
O=C(O)c1cccc(N2C(=O)CSC2=S)c1	11.7%
CCCCN1CCC(COC(=O)c2cc(Cl)c(N)c3c2OCCO3)CC1.Cl	-23.9%
O=C(NCC1CCCCC1)c1ccc([N+](=O)[O-])cc1	8.06%
O=C(NCCO)/C(=C\c1ccc(Br)cc1)NC(=O)c1cccs1	6.96%
CCCc1n[nH]c2c1/C(=N\OCC)CC(C)(C)C2	12.8%
CC1(C)CC2(CC(c3ccccc3)Oc3cc(O)ccc32)NC(=S)N1 (stereo not shown)	6.06%
O=C(Nc1ccc(-n2ccc(C(F)(F)F)n2)cc1)Nc1cccc(Cl)c1	11.3%
